Structures can show the parent of a compound that is named as a salt.
Tested on: MARIMO
Assay: cell viability relative to vehicle control; higher = less cytotoxic
Conditions: 10 µM; SRSF2 genotype: SRSF2 P95H/wt
Procedure, shortened: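 After removal of identity-inconsistent compounds, the Selleck bioactive, kinase and epigenetic probe libraries were screened on CRISPR-edited mutant clones and isogenic wild-type clones of four leukaemia lines. Plates were 384-well, each well holding 2000 cells in 50 µL medium and receiving a single 10 µM acoustically dispensed dose. CellTiter-Glo luminescence was read 48 h later, after the supernatant was taken off. Genedata Screener was used to express viability as percent of the on-plate vehicle control.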

Compared with `Cc1ccc2nc(NC(=O)CSc3nc4c(c(=O)n3-c3ccccc3)SCC4)sc2c1`, `CC(=O)Nc1cccc2c1c(Sc1ccc(Cl)cc1)c(C)n2CC(=O)O` is higher in cell viability: 94% for the first, 108% for the second.

First: COC(=O)C1=C(C)NC(C)=C(C(=O)OCCN(C)Cc2ccccc2)C1c1cccc([N+](=O)[O-])c1 (configuration not stated) [Nicardipine HCl]
Second: CC(C)[C@H]1CC[C@H](C(=O)N[C@H](Cc2ccccc2)C(=O)O)CC1 [Nateglinide (Starlix)]
The cell viability of the first is lower: 81.8% for the first, 97.8% for the second.

Compared with `O=C(O)c1cccnc1Nc1cccc(C(F)(F)F)c1` [Niflumic acid], `Cc1cc(Nc2cc(N3CCN(C)CC3)nc(/C=C/c3ccccc3)n2)n[nH]1` [ENMD-2076 L-(+)-Tartaric acid] is lower in cell viability: 94.1% for the first, 34.8% for the second.

Going from `O=C1C[C@@H](c2ccc(O)cc2)Oc2cc(O)cc(O)c21` [Naringenin] to `C[C@@H]1O[C@@H](O[C@H]2[C@H](Oc3cc(O)c4c(c3)O[C@H](c3ccc(O)cc3)CC4=O)O[C@H](CO)[C@@H](O)[C@@H]2O)[C@H](O)[C@H](O)[C@H]1O` [Naringin (Naringoside)], the cell viability falls from 106% to 102%.

Going from `C=CC(=O)N1CCC[C@@H](n2nc(-c3ccc(Oc4ccccc4)cc3)c3c(N)ncnc32)C1` to `C[C@]12CC[C@H](O)CC1=CC[C@@H]1[C@@H]2CC[C@]2(C)C(n3cnc4ccccc43)=CC[C@@H]12` [Galeterone (TOK-001)], the cell viability rises from 70.9% to 77.5%.

Compared with `CC(=O)OC(CC(C)C1=C2CC(O)C3C4(C)CCC(=O)C(C)(C)C4CCC3(C)C2(C)CC1)C1OC1(C)C` (configuration not stated) [Alisol B Acetate], `Cc1cc(NS(=O)(=O)c2ccc(N)cc2)no1` [Sulfamethoxazole sodium] is higher in cell viability: 68.4% for the first, 101% for the second.
